Compound activity from PubChem BioAssay.
Compounds with a hit are over-represented: about 19% of the library has one in this group of screens.
TDP1 cell noCPT – qHTS for Inhibitors of human tyrosyl-DNA phosphodiesterase 1 (TDP1): qHTS in cells in absence of CPT. Potency, µM (highest dose often 46.2 µM), for inactives: at the highest dose activity change, negative = growth inhibition, hits mostly inhibitors. DT40 Tdp1-/- hTDP1 cells, no CPT, ATP luminescence, 48 h. 420,000 compounds, 15% hits; further: potency means the concentration at half of the fitted maximal effect; nearly all actives have a fitted effect of over 55% in size
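Chicken DT40 Tdp1-/- cells stably complemented with human TDP1 were seeded at 400 cells/well with DMSO in place of 20 nM camptothecin. After compound pinning, cells grew at least 48 hr at 37 °C; viability read by CellTiter-Glo luminescence.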
ELG1 DNA repair – blocks ELG1-dependent DNA repair in HEK293T cells; HEK293T ELG1-luciferase reporter, luminescence, 16 h; DNA damage induced by 5-fluorouridine; Potency, µM (titrated, usually from 46.1 µM), for inactives: at the top dose activity change, negative = inhibition, most hits filed as inhibitors; 330,000 compounds, 2.3% hits; AID 504467; further: potency means the concentration at half of the fitted maximal effect; nearly all actives have a fitted effect of over 55% in size
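Reporter activity after DNA damage by 5-fluorouridine is monitored. Compound-treated cells incubate 16 hr at 37 °C, then ONE-Glo is added for 30 min before luminescence reading.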
IL1B secr inh – inhibitors of inflammasome signaling (IL-1 beta secretion). THP-1 LPS/ATP IL-1B secretion, AlphaLISA, 16 h; active compounds read low. activity change, % at 57.5 µM. 360,000 compounds, 4.7% hits; in the data active means activity change below about -50%; inconclusive means mostly about -30% to -49%
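Secreted IL-1B measured by AlphaLISA bead assay after 16 h compound exposure of THP-1 cells; compounds (final up to 57.5 uM) added 1 h before LPS (250 ng/mL) and ATP (1.25 mM) stimulation; lower signal means less secretion.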
TDP1 inh – TDP1 (human) enzyme inhibition; Q9NUW8; recombinant TDP1, AlphaScreen DNA substrate cleavage; Potency, µM (top dose mostly 130 µM), for the others: top-dose activity change, negative = inhibition, most hits filed as inhibitors; 350,000 compounds, 0.28% hits; AID 485290; further: potency means the concentration at half of the fitted maximal effect; nearly all actives have a fitted effect of over 40% in size
Target sequence (Q9NUW8 whole entry, looked up): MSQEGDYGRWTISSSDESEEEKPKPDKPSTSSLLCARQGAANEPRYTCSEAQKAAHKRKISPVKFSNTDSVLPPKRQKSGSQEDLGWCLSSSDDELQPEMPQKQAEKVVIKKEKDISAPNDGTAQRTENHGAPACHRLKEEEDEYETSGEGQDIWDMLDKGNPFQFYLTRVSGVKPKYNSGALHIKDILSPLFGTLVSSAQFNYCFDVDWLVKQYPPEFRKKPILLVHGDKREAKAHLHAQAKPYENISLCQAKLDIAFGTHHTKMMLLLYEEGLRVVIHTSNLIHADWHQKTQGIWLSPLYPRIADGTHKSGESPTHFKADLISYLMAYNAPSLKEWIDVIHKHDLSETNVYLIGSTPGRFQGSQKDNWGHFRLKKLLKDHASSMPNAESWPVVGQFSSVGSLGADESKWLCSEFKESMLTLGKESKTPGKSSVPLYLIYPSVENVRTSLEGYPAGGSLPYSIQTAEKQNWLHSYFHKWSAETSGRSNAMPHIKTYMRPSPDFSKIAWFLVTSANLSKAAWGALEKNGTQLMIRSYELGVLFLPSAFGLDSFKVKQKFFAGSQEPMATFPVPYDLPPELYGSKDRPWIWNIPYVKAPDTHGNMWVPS
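Here, a 5' biotin and 3' phosphotyrosine-FITC DNA oligonucleotide reports Tdp1 activity: intact substrate bridges AlphaScreen beads, while cleavage leaves a 3' phosphate and drops signal. All incubations at room temperature.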
TDP1 cell CPT – growth inhibition of DT40 Tdp1-/-;hTDP1 cells with camptothecin (screen for TDP1 inhibitors) | Potency, µM (top dose mostly 46.2 µM), inactives show at the top dose activity change, negative = growth inhibition, most hits filed as inhibitors | chicken DT40 Tdp1-/-;hTDP1 cells + 20 nM CPT, ATP luminescence, 48 h | 420,000 compounds, 12% hits; further: potency means the concentration at half of the fitted maximal effect; nearly all actives have a fitted effect of over 55% in size
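Chicken DT40 Tdp1-/- cells stably complemented with human TDP1 were seeded at 400 cells/well in medium containing 20 nM camptothecin, exposed to pin-transferred compounds, and grown at 37 °C for at least 48 hr. Viability was read as ATP luminescence.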
Giardia kill – Giardia lamblia killing | AID 540267 | activity change, % at 7.66 µM, hits read low | 340,000 compounds, 0.15% hits | Giardia lamblia trophozoite viability; in the data active means activity change below about -80%; inconclusive means between about -30% and that limit;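 further: parasites exposed to compound for two days anaerobically before the ATP read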
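Anaerobic 48 hrs incubation at 37 deg C of 100 trophozoites/well with test compounds; ATPLite 1-Step luminescence, 15-30 min RT, reports cellular ATP as viability.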
* hit, by the source's call; ? = inconclusive; / = no result given; [ ] = another dose, or the depositor's remark. Unless noted, the call rests on the fitted dose curve; in most records, active means well fitted curve in the direction sought with a large enough effect; inconclusive means small, poorly fitted or top-dose-only effect, or another doubt; inactive means no such curve, though single readings can be large; an effect the other way counts as inactive or inconclusive. On the % scale 0 is the no-effect control and ±100 the full control effect.

SMILES	TDP1 cell noCPT	ELG1 DNA repair	IL1B secr inh	TDP1 inh	TDP1 cell CPT	Giardia kill
CC1(OC(=O)C2CCCC2)C(=O)C=C2C=C(c3ccsc3)N(C(CO)CO)C=C2C1=O (stereo not given)	-11%	?	21	13%[12.3 µM]	-9%	-22
O=C(O)c1ccc(N2CCN(C(c3ccccc3)c3ccccc3)CC2)c([N+](=O)[O-])c1	?	13%	17	/	-28%	1
CC1Sc2ccc(S(=O)(=O)CCC(=O)Nc3ccccn3)cc2NC1=O (stereo not given)	6%	-1%	0	7%	-5%	5
O=C(COC(=O)c1cc(S(=O)(=O)Nc2ccccc2Cl)ccc1O)Nc1ccc(F)c(F)c1F	-12%	7%	25	0%	13%	1
O=C(O)CCC(=O)CCC(=O)c1ccc(Cl)cc1	0%	0%	13	-1%	-9%	-5
Cc1ccc(Nc2cccccc2=O)cc1	?	?	-21	6%	21µM*	-15
CCn1c(COc2ccccc2)nnc1SCC(=O)Nc1cc(C)ccc1OC	?	?	-8	1%	?	-1
On1nnc2cc(C(F)(F)F)ccc21	-23%	-9%	0	-3%	2%	-10
O=C(COc1ccc2ccccc2c1Br)N1CCCCC1	3%	?	20	0%	?	16
Cc1noc(-c2ccc(C(F)(F)F)cc2)c1NC(=O)Nc1ccc(Cl)cc1	3.7µM*	?	-53*	3%	4.6µM*	3
C=CCN1/C(=C2/SC(=S)N(C)C2=O)Sc2ccccc21	/	9%	/	0%	/	/
COc1cccc(Cn2c(=O)c(-c3cccs3)nc3cnc(N(C)C)nc32)c1	15%	/	/	/	1%	/
CCOc1ccccc1NC(=O)c1ccc2c(=O)n3c(nc2c1)CCCCC3	?	-5%	?	3%	16µM*	62
CCCN(CCC)c1ncnc2c1cnn2-c1ccc(OC)cc1	?	?	-65*	0%	?	-8
CCCCOc1cccc(C(=O)Nc2ccc(S(=O)(=O)Nc3nnc(CC)s3)cc2)c1	-17%	-1%	20	5%	-2%	1
COc1cc(OC)c2c(-c3ccccc3)cc(=O)oc2c1C(CCN1CCCC(C)C1)c1ccc(N(C)C)cc1 (stereo not given)	21µM*	-13%	-27	11%	?	-25
O=C1C(=Cc2ccc(Br)o2)C(=O)c2ccccc21	?	17%	6	?	23µM*	8
Cc1nc2cc(-c3cccc(F)c3)nn2c(N2CCN(C(=O)c3ccco3)CC2)c1C	15µM*	16µM*	-14	-6%	15µM*	15
CCN(CC)C(=O)N1c2ccccc2CC(N(CC)CC)c2ccccc21 (stereo not given)	5.8µM*	-3%	-20	4%	7.3µM*	17
C=CCOc1c(Br)cc(CNc2ccc(NC(=O)C(C)C)c(OC)c2)cc1OC	18µM*	-7%	-3	8%	?	-1
CC1=C(C(=O)Nc2ccccc2)C(c2ccc(C)cc2)N=C(Nc2nc3ccccc3o2)N1 (stereo not given)	?	?	-12	4%	18µM*	12
CC(C)c1c(C(=O)N/N=C/c2cccc(OCc3ccc(F)cc3)c2)nnn1-c1nonc1N	16µM*	?	-83*	4%	?	-8
Cc1nc(SCc2nc3ccccc3[nH]2)c2oc3ccc(Br)cc3c2n1	/	?	/	2%	/	19
O=S(=O)(c1ccccc1)n1nc(-c2ccc(Cl)cc2)nc1NCc1ccccc1	16µM*	/	/	-3%	?	/
CCOC(=O)c1ccccc1NC(=O)NCc1cccn1Cc1ccc(F)cc1	23µM*	/	/	3%	23µM*	/
SMILES	TDP1 cell noCPT	ELG1 DNA repair	IL1B secr inh	TDP1 inh	TDP1 cell CPT	Giardia kill
CC(C)(C)N(Cc1cc2ccccc2[nH]c1=O)C(=O)c1cccc([N+](=O)[O-])c1	-13%	0%	-13	3%	-23%	18
CCCCC(=O)Nc1nnc(S(=O)(=O)N(CC)c2cc(C)cc(C)c2)s1	?	/	/	4%	?	/
CN(Cc1ccc2c(c1)OCCO2)C(=O)CSc1ncnc2sccc12	?	?	-25	1%	?	-3
CCOC(=O)N(C)c1c(CC)nc2c(OCc3ccc(Cl)cc3Cl)cccn12	23µM*	/	0	/	?	/
CCCCCCn1c(-c2ccco2)nc2oc3cc(OC)ccc3c(=O)c2c1=O	21µM*	?	-14	-1%	?	1
CC(C)(C)c1cc(CSC(=S)NC2CCS(=O)(=O)C2)c(Br)c(C(C)(C)C)c1 (stereo not given)	12µM*	?	-58*	-3%	6.5µM*	3
CCC(C)(C)C1CCC2(CC1)NC(=O)N(CC(=O)Nc1nc(-c3ccc(C)cc3)cs1)C2=O (stereo not given)	7.3µM*	?	16	6%	?	4
CC[N+]1(CC(=O)c2ccc(Br)cc2)CCCCC1	-24%	/	/	/	-31%	/
CCOC(=O)C(=CNc1cccnc1Oc1ccc(C)c2c1CCC2)C(=O)OCC	21µM*	15µM*	-15	-4%	15µM*	1
CC(C)(C)c1ccc(N2C(=O)CSC2c2cccnc2)cc1 (stereo not given)	8.2µM*	0%	13	3%	?	-11
NC(N)=NCCC[C@H](NC(=O)[C@H](Cc1ccccc1)NC(=O)[C@@H]1CCCN1C(=O)[C@H](CO)NC(=O)[C@H](Cc1ccccc1)NC(=O)CNC(=O)[C@@H]1CCCN1C(=O)[C@@H]1CCCN1C(=O)[C@@H](N)CCCN=C(N)N)C(=O)O	/	/	/	5%	/	/
COc1ccc(NC(=O)CSc2nc3cccnc3n2C)cc1	-55%	-5%	-11	4%	-14%	5
CCC1(O)CCCC2C3CCC4CC(=O)CCC4(C)C3C(=O)CC21C (stereo not given)	3%	/	-5	/	-14%	-14
O=C1CCN(Cc2ccc(Br)cc2)CCN1[C@H](CO)Cc1ccccc1	?	-17%	-2	/	20µM*	-6
CCOc1ccc(CNC(=O)Cn2nc(C)c3nn(-c4ccc(Cl)cc4)c(C)c3c2=O)cc1OC	18µM*	/	/	3%	?	/
COc1cc(NC(=O)c2cc(-c3ccccc3Cl)on2)cc(OC)c1OC	2.9µM*	9.2µM*	-81*	/	2.9µM*	2
